Compound activity deposited in PubChem by National Center for Advancing Translational Sciences (NCATS).
Sampled rows, rich in hits. Any-hit rate of the full collection: about 12%.
JMJD2A Tudor inh: JMJD2A Tudor domain (human) inhibition; O75164; AlphaScreen JMJD2A-Tudor / H3K4me3 peptide binding; Potency, µM (top dose mostly 114 µM), for the others: at the highest dose activity change, negative = inhibition, hits mostly inhibitors; 390,000 compounds, 4.4% hits; also: % is scaled to controls: 0 for no effect and ±100 for the full control effect; nearly all actives have a fitted effect of over 50% in size
BAZ2B block: inhibitors of human BAZ2B bromodomain. Q9UIF8. AlphaScreen BAZ2B-H3K14Ac peptide displacement. Potency, µM (doses to about 114 µM), for inactives: top-dose activity change, negative = inhibition, most hits filed as inhibitors. 360,000 compounds, 4.4% hits; also: % is scaled to controls: 0 for no effect and ±100 for the full control effect; nearly all actives have a fitted effect of over 60% in size
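AlphaScreen displacement of biotin-H3(5-23)K14Ac peptide (50 nM final) from BAZ2B (50 nM final) in PBS pH 7.4, 0.01% Tween-20; complex preformed 30 min RT, then compounds (top 110 uM) 30 min RT, beads 20 min dark.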
HP1b binding inh: blocks HP1-beta chromodomain binding to methylated histone tails | P83916 | AID 540317 | Potency, µM (top dose mostly 114 µM), for the others: at the top dose activity change, negative = inhibition, actives largely listed as inhibitors | 390,000 compounds, 0.56% hits | AlphaScreen HP1-beta / biotin-H3K9me3 peptide binding; also: nearly all actives have a fitted effect of over 70% in size
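Compound inhibition of the preformed complex between 50 nM HP1-beta and 50 nM biotinylated H3K9me3 peptide was read by AlphaScreen. Buffer was PBS pH 7.4 with 0.01% Tween-20. Incubations ran 30 min at room temperature, with 10 ug/mL donor/acceptor beads.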
Sfp inh: inhibitors of Bacillus subtilis Sfp phosphopantetheinyl transferase; Q9F4F7; Biochemical Sfp PPTase activity, qHTS; Potency, µM, without a hit: largest response in the series, negative = inhibition, hits mostly inhibitors; 310,000 compounds, 3.5% hits; AID 1490;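 also: the enzyme is Sfp with the accession as filed and its product quenches rhodamine fluorescence; 0% = enzyme reaction without inhibitor and -100% = no enzyme wells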
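With Hepes-Na pH 7.6 buffer containing 10 mM MgCl2, Sfp (15 nM) modified BHQ-2-YbbR (12.5 uM) using rhodamine-CoA (5 uM). Two reads 30 minutes apart at 525/598 nm yielded each well's rate.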
L3MBTL1 block: blocks human L3MBTL1. Q9Y468. AlphaScreen L3MBTL1–H3K9me1 peptide binding. Potency, µM (highest dose often 57.1 µM), for the others: at the highest dose activity, negative = inhibition, usual class: inhibitors. 230,000 compounds, 0.66% hits. AID 485360; also: % is scaled to controls: 0 for no effect and ±100 for the full control effect; nearly all actives have a fitted effect of over 60% in size
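AlphaScreen assay: L3MBTL1 (50 nM final) was preincubated 30 min at room temperature with biotinylated H3(1-15)K9me1 peptide (75 nM final), then 30 min with library compounds; streptavidin donor and nickel chelate acceptor beads (10 ug/mL final) added, 30 min dark.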
G9a inh: G9a (human) methyltransferase inhibition; G9a H3K9 monomethylation, AlphaScreen, 2 h; Potency, µM (series often up to 102 µM), inactives show at the top dose activity, negative = inhibition, actives largely listed as inhibitors; 350,000 compounds, 8.8% hits; also: % is scaled to controls: 0 for no effect and ±100 for the full control effect; nearly all actives have a fitted effect of over 75% in size
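G9a (20 nM) preincubated 15 min RT with compounds, then 500 nM biotinylated H3K9 peptide and 20 uM SAM added; 2 h RT reaction. Monomethyl-H3K9 product detected by AlphaScreen with anti-H3K9me1 antibody, streptavidin donor and anti-rabbit IgG acceptor beads.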
Starred values were filed as active, the others as inactive; ? = inconclusive; . = not tested or not shown; [ ] = dose if it differs, or a comment. Calls follow the shape of the dose curve; as a rule, active = well fitted curve in the direction sought with a large enough effect; inconclusive = small, poorly fitted or top-dose-only effect, or another doubt; inactive = no such curve, though single readings can be large; an effect the other way counts as inactive or inconclusive. Potency is read from the fitted curve at half-maximal effect.

SMILES	JMJD2A Tudor inh	BAZ2B block	HP1b binding inh	Sfp inh	L3MBTL1 block	G9a inh
O=[N+]([O-])c1cc(Cl)cc(/C=N/n2cnnc2)c1O	-20%	.	-4%	23%	-3%	-11%
CCOc1ccc(C(=O)OCC(=O)NC2CCCCCCC2)cc1	-6%	7%	67%	.	14%	18%[2.33 µM]
Cc1ccc(S(=O)(=O)CCC(=O)OCC(=O)N2CCN(S(=O)(=O)c3ccccc3)CC2)cc1	-16%	8%	35%	.	6%	50µM*
OCCCN1CCN(CCCOc2ccccc2-c2ccccc2)CC1	-15%	-11%	33%	12%	-11%	-4%[59 µM]
Cc1ccccc1CS(=O)(=O)c1nnc([C@H](Cc2ccccc2)NC(=O)OC(C)(C)C)o1	-12%	29%	32%	7.9µM*	.	40µM*
CCNC(=O)C(=O)N/N=C/c1cc([N+](=O)[O-])ccc1O	14µM*	8.9µM*	37%	15%	.	9%
CC(/C=C/c1ccccc1F)=N\NC(=O)c1ccc(Cl)cc1	22µM*	-3%	-18%	-11%	43%	15%[0.501 µM]
CCC1CN(C(=O)Nc2cccc(OC)c2)c2ccccc2O1 (stereo unspecified)	?	-24%	24%	.	.	-49%[59 µM]
CN(CC(=O)Nc1ccc(F)cc1)C(=O)c1ccc(OCc2cn3ccccc3n2)cc1	-17%	.	1%[57 µM]	.	-5%	.
CCN1CCN(c2ccc(S(=O)(=O)N3CCOCC3)cc2NC(=O)c2ccc(F)cc2Cl)CC1	10%	6%	44%	.	-12%	40µM*
CCCC[C@@H]1C[C@H]1C(NC(=O)c1ccco1)c1ccc(-c2ccccc2)cc1 (stereo partly specified)	.	.	.	24%	.	.
CCCCOc1ccccc1C(=O)N(Cc1ccco1)C1CCS(=O)(=O)C1 (stereo unspecified)	-14%	?	20%[57 µM]	15%	.	-4%[59 µM]
Cc1ccc(-c2csc(NC(=O)CSC3=NCCS3)n2)cc1	15%	-3%	51%	?	-6%	1%[59 µM]
O=C(NCc1cc(C(F)(F)F)cc(C(F)(F)F)c1)C1CC(c2ccccc2C(F)(F)F)=NO1 (stereo unspecified)	-22%	-5%	29%	.	2%	12%[2.33 µM]
N/C(=N\OC(=O)/C=C/c1ccccc1Cl)c1ccccn1	-7%	79µM*	60%	-14%	.	-7%[59 µM]
Cc1ccc(Cn2cc(S(=O)(=O)c3cccc(C)c3)c(=O)c3cc(F)c(N4CCOCC4)cc32)cc1	-10%	-2%	31%	.	.	-3%[59 µM]
CN(C)c1ccc(N=Nc2ccc3ncccc3c2)cc1	3.2µM*	.	?	.	.	.
Cc1ccc(-n2ncc3c(NCc4ccccc4)ncnc32)cc1C	1%	-4%	7%	.	.	6%[59 µM]
CCOc1ccc2nc(NC(=O)CSc3nc(-c4ccccc4)c(C#N)c(=O)[nH]3)sc2c1	50µM*	-27%	?	9%	.	?
CCOC(=O)c1sc(N)nc1C(C)C	-5%	9%	?	45µM*	-2%	?
O=C(CSc1ccc(-c2ccccn2)nn1)NCc1ccc(Cl)cc1	?	14µM*	26%	3%	.	-1%
O=C(Oc1ccccc1)N1CCC2(CC1)CCN(c1ccccn1)CC2	.	.	.	0%	.	-8%[12.7 µM]
O=c1c2ccccc2[nH]c(=S)n1CCCN1CCOCC1	-24%	-33%	31%	-9%	.	18µM*
O=S(=O)(NC(=S)c1ccccc1)c1ccc(F)cc1	-18%	-7%	-5%	-3%	2%	79µM*
COC(=O)c1ccc(N)cc1O	-16%	5%	20%	11%	.	1%[59 µM]
COc1ccccc1NC(=O)Cn1c(=O)n(Cc2ccco2)c(=O)c2oc3ccccc3c21	-10%	-12%	22%	.	.	-21%[59 µM]
CC1(C)OC(=O)C2(Cc3ccc(Br)cc3N3CCCCC32)C(=O)O1 (stereo unspecified)	56µM*	.	5%	.	.	.
CC1CCN(CCCCOc2ccccc2-c2ccccc2)CC1	4.5µM*	79µM*	?	?	-8%	13µM*
O=C(CSc1ncc(-c2ccccc2)n1CC1CCCO1)N1CCCCC1 (stereo unspecified)	-3%	19%	28%	-7%	38%	-33%
NC(=O)C1CCN(c2nc(-c3cccs3)cs2)CC1	-35%	?	7%	.	-9%	-7%[12.7 µM]
